The list is not random: actives were taken first. Their share in the collection is about 9.3%.
FLuc counter = qHTS profiling assay for firefly luciferase inhibitor/activator using purifed enzyme and Km concentrations of substrates (counterscreen for miR-21 project). purified FLuc, Km substrates, luminescence inhibition. hit rate 6.9% among 360,000. Potency, µM (highest dose often 57.5 µM), inactives show top-dose activity change, negative = inhibition, usual class: inhibitors. Luciferin 4-monooxygenase (Photinus pyralis), P08659. AID 588342, 2011;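 also: plate controls were vehicle for no effect and reference inhibitor for full effect; nearly all actives have a fitted effect of over 55% in size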
Target sequence (P08659 whole entry, looked up): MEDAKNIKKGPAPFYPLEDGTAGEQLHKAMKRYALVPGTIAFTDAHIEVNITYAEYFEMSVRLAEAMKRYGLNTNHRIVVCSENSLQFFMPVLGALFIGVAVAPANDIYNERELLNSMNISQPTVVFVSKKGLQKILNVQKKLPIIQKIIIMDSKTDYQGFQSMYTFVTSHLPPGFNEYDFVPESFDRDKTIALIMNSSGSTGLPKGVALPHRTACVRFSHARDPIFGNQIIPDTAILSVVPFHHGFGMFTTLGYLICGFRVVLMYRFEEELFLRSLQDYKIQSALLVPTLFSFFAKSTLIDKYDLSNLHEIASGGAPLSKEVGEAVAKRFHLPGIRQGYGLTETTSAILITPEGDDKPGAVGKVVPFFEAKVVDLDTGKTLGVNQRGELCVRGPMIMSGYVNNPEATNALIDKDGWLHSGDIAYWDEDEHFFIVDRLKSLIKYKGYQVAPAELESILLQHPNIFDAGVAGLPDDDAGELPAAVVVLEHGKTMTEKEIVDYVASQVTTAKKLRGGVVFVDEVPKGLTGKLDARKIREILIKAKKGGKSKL
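Purified P. pyralis luciferase (10nM final) with 10uM D-luciferin and 10uM ATP (Km levels) in 50mM Tris acetate pH 7.5, 10mM Mg acetate, 0.01% Tween-20, 0.05% BSA; qHTS 6-point titration, ~60 µM downward; luminescence read.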
ELG1 DNA repair = qHTS screen for small molecules that inhibit ELG1-dependent DNA repair in human embryonic kidney (HEK293T) cells expressing luciferase-tagged ELG1; hit rate 2.3% among 330,000; AID 504467, 2011; HEK293T ELG1-luciferase reporter, luminescence, 16 h; DNA damage induced by 5-fluorouridine; Potency, µM (top dose mostly 46.1 µM), for the others: top-dose activity change, negative = inhibition, usual class: inhibitors; also: % is scaled to controls: 0 for no effect and ±100 for the full control effect; nearly all actives have a fitted effect of over 55% in size
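Step one: seed 2,000 cells per well. Step two: pin-transfer compound or DMSO alongside 5-fluorouridine. Step three: incubate 16 hr, 37 °C, 5% CO2. Step four: add ONE-Glo, wait 30 min, read luminescence.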
ELG1 genotox = qHTS screen for small molecules that induce genotoxicity in human embryonic kidney (HEK293T) cells expressing luciferase-tagged ELG1 | Potency, µM (series often up to 46 µM), for the others: at the highest dose activity change, positive = activation, hits mostly activators | hit rate 1.3% among 330,000 | AID 504466, 2011 | HEK293T ELG1-luciferase reporter, luminescence, 16 h; also: % of control where 0% means no effect; nearly all actives have a fitted effect of over 60% in size
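HEK293T cells expressing luciferase-tagged ELG1 were treated with compound or DMSO for 16 hr at 37°C. Luciferase activity was then read after 30 min with ONE-Glo at room temperature; rising signal flags genetic stress.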
NPC1 promoter act = qHTS Assay for NPC1 Promoter Activators; Huh7 NPC1 promoter luciferase reporter, 24 h; Potency, µM (titrated, usually from 9.22 µM), without a hit: at the top dose activation, most hits filed as activators; hit rate 2.4% among 320,000; also: % of control where 0% means no effect; nearly all actives have a fitted effect of over 60% in size
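NPC1 promoter–luciferase Huh7 cells; 24 h compound; luminescence.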
SMN2 splice up = qHTS Assay for Enhancers of SMN2 Splice Variant Expression; AID 1458, 2008; HEK293 SMN2-luciferase splicing reporter, luminescence, 30-36 h; hit rate 2.8% among 210,000; Potency, µM (highest dose often 46.1 µM), inactives show top-dose activity change, positive = activation, actives largely listed as activators; also: % of control where 0% means no effect; nearly all actives have a fitted effect of over 55% in size
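HEK293 cells carry an SMN2 minigene-luciferase reporter in which exon 7 inclusion puts luciferase in frame. Cells were seeded at 2000 cells/well, attached for 10-12 hours, then exposed to compounds for 30-36 hours at 37C before ONE-Glo luminescence.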
Rab9 prom act = qHTS Assay for Rab9 Promoter Activators; Huh7 Rab9 promoter-luciferase reporter, luminescence, 24 h; Potency, µM (top dose mostly 9.22 µM), without a hit: at the highest dose activation, negative = inhibition, usual class: activators; hit rate 2.8% among 320,000; also: % of control where 0% means no effect; nearly all actives have a fitted effect of over 60% in size
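Luciferase signal after 10 min detection reagent at ambient indicates Rab9 promoter upregulation; stably transfected Huh7 cells were treated 24 h with compound in DMSO at 37 °C, 5% CO2.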
Numbers without * were called inactive; ? = inconclusive; · = no result shown; [ ] = dose if it differs, or a comment. Calls follow the shape of the dose curve; as a rule, active = well fitted curve in the direction sought with a large enough effect; inconclusive = small, poorly fitted or top-dose-only effect, or another doubt; inactive = no such curve, though single readings can be large; an effect the other way counts as inactive or inconclusive. Potency is read from the fitted curve at half-maximal effect.

SMILES	FLuc counter	ELG1 DNA repair	ELG1 genotox	NPC1 promoter act	SMN2 splice up	Rab9 prom act
FB(F)F	·	·	·	·	24.6%	·
Cc1cc2nc(-c3ccc(NC(=O)C(C)C)cc3)oc2cc1C	0.849µM*	?	0.82µM*	0.447µM*	2.82µM*	0.631µM*
O=C(c1ccc(S(=O)(=O)c2ccccc2Cl)c([N+](=O)[O-])c1)N1CCN(Cc2ccccc2)CC1	7.4%	23.1µM*	-5.1%	0.0%	-15.2%[1.84 µM]	-0.2%
CC(=O)c1cccc(NC(=S)NC(=O)c2ccccc2C)c1	?	0.7%	-0.3%	-6.0%	·	-5.2%
COc1cccc(/C=N/n2c(C)nc3ccccc32)c1OC	?	?	-3.1%	-0.2%	-47.6%	-3.3%
CCC(=O)N1CCc2cc(Br)cc(S(=O)(=O)CCC(=O)Nc3ccc(C)c(F)c3)c21	0.4%	·	·	·	-0.6%	·
COc1nnc(-c2ccc(N3CCOCC3)c(NC(=O)C3CCCCC3)c2)c2ccccc12	2.3%	-0.3%	2.3%	-10.8%	-14.3%	-1.5%
COc1ccc(CN2C(=O)N(c3ccccc3)C(=O)C2CC(=O)Nc2ccccc2)cc1OC (configuration not stated)	-9.1%	-3.5%	-5.9%	-6.6%	-1.7%	-0.7%
O=C(O)c1ccccc1OCc1nc2ccccc2s1	3.79µM*	?	?	?	·	10.8%
Cc1ccccc1-c1noc(-c2ccc(O)cc2)n1	4.78µM*	?	?	?	?	29.4%
C#CCN1C(=O)S/C(=C/c2cc(C)n(CC)c2C)C1=O	2.13µM*	?	?	2.82µM*	·	1.58µM*
Cc1cnc(NC(=O)c2ccc(OCC3CCCO3)cc2)s1 (configuration not stated)	0.757µM*	?	?	0.501µM*	2.24µM*	0.126µM*
COc1ccc(NC(=O)CCCOc2ccc(Cl)c(C)c2)cc1S(=O)(=O)N1CCOCC1	·	?	-10.5%	·	·	·
CCCCC(=O)Nc1nc(C)c(C(C)=O)s1	-1.5%	0.1%	8.4%	1.0%	-0.2%	5.3%
O=C(CCl)N1CCN(CC(=O)N2CCCC2)CC1	0.3%	?	3.5%	0.5%	·	13.9%
COc1ccc(-c2nc(CS(=O)CC(=O)NC(C)CCc3ccccc3)c(C)o2)cc1OC (configuration not stated)	0.7%	18.3µM*	-0.6%	-1.2%	·	-0.2%
COc1ccc(S(=O)(=O)N2CCOCC2)cc1NC(=O)CSc1nnc2c(n1)[nH]c1ccccc12	?	23.1µM*	-7.1%	2.6%	·	-2.8%
Fc1ccccc1CSc1nc2ccccc2[nH]1	2.39µM*	?	?	1.78µM*	5.62µM*	1.26µM*
O=C(N/C(=C/C=C/c1ccccc1)C(=O)N1CCCCC1)c1ccc([N+](=O)[O-])cc1	2.4%	23.1µM*	-5.1%	-4.5%	29.0%	-2.9%
COc1cccc(NC(=O)Cn2c(=O)n(CCC(=O)NC3CCN(Cc4ccccc4)CC3)c(=O)c3ccccc32)c1	-1.3%	-25.8%	-2.6%	7.9%	·	-12.0%
CCN(CC)C(=O)CCCSc1nnc(Nc2ccccc2F)s1	16.9µM*	?	17.2%	?	·	1.78µM*
COC(=O)[C@@]1(Cc2ccc(OC)cc2)[C@H]2c3cc(C(=O)N4CCCC4)n(CCc4c[nH]c5ccc(OC)cc45)c3C[C@H]2CN1C(=O)c1ccccc1	·	·	·	·	9.3%	·
C[C@]12c3[nH]c4cc(-c5ccco5)ccc4c3CCN1C(=O)[C@@H](CC(=O)NCc1cccc(C(F)(F)F)c1)C[C@@H]2C(=O)N1CCCCC1	·	-7.4%	-6.6%	·	·	·
O=C(Nc1nnc(SCc2ccc(F)cc2)s1)C1=COCCO1	-16.7%	?	1.5%	12.8%	·	18.5%
Cc1cc(OCC(=O)Nc2ccc(N3CCCC3)cc2)cc(C)c1Cl	1.8%	-5.2%	-3.1%	-1.5%	-11.2%	2.5%
SMILES	FLuc counter	ELG1 DNA repair	ELG1 genotox	NPC1 promoter act	SMN2 splice up	Rab9 prom act
COc1cc(OC)cc(C(=O)Nc2cccc(NC(=O)c3ccccc3)c2)c1	16.9µM*	16.4µM*	-6.6%	-4.1%	·	0.1%
CS/C(N)=N/S(=O)(=O)c1ccc(NC(C)=O)cc1	-3.3%	7.8%	-0.1%	-2.1%	·	-2.4%
Cc1nc2ccccc2c(=O)n1/N=C/c1c(O)ccc2ccccc12	0.2%	?	10.6%	-1.4%	·	-2.4%
CCc1ccc(NC(=O)c2cc3ccccn3n2)cc1	1.9µM*	·	·	·	·	·
O=C(N/N=C/c1ccc(Cl)cc1)c1ccc2c(c1)OCO2	3.38µM*	?	?	7.8%	·	25.8%
COc1ccc(CCNC(=O)c2ccc(Cl)c(S(=O)(=O)N(C)c3ccccc3)c2)cc1	4.5%	16.4µM*	-5.1%	1.0%	0.3%[1.84 µM]	15.2%
Cc1ccc(-c2n[nH]c(=S)n2/N=C/c2c(C)[nH]n(-c3ccccc3)c2=O)cc1	12µM*	-14.7%	-0.7%	-2.5%	-27.6%	0.6%
CNC(=O)Nc1ccccc1F	-1.3%	2.5%	-4.9%	0.3%	-1.1%	-5.4%
CCCOc1ccc(OCCSc2nnc(N)s2)cc1	4.78µM*	?	12.6µM*	?	?	?
Cc1nc2ccccc2nc(C)c1=NOCc1cccc(F)c1	-10.9%	?	-6.3%	-1.9%	20µM*	-1.2%
Cc1ccc(/C=N/NC(=O)CNC(=O)c2cccs2)cc1	15.1µM*	?	?	1.5%	·	28.5%
O=C1CC(/C=C/c2cccnc2)=Nc2ccccc2N1	-18.5%	?	-8.1%	16.6%	-88.1%	16.7%
C=CCn1c(NC(=O)c2ccc(C)cc2)nc2ccccc21	?	?	?	2.82µM*	·	?
CCc1c(C)sc(NC(=O)c2noc(C)c2[N+](=O)[O-])c1C#N	10.7µM*	-1.2%	2.6%	-1.5%	-25.5%	3.5%
O=C(O)c1cc(-c2ccncc2)nc2ccccc12	·	·	·	·	-8.5%[9.22 µM]	·
CCc1nnc(NC(=O)C2COc3ccccc3O2)s1 (configuration not stated)	12µM*	?	?	3.16µM*	11.2µM*	2.82µM*
O=C(CSc1nc2ccccc2o1)c1ccccc1	10.7µM*	?	11.1%	?	17.2%	?
Cc1ccc(Cc2nc(-c3ccccn3)no2)cc1	10.7µM*	?	?	1.78µM*	12.6µM*	3.16µM*
CCOc1cc(/C=N/N2C(=O)NC3(CCCCC3)C2=O)cc(Br)c1O	-4.3%	?	-0.6%	-4.4%	9.7%	8.9%
O=C(CN1C(=O)COc2ccc(S(=O)(=O)N3CCCCC3)cc21)NCc1ccccc1Cl	-13.6%	-4.1%	-0.7%[9.26 µM]	0.4%	·	1.2%
Cn1c(C(=O)N2CCc3ccccc3C2)cc2oc3ccccc3c21	10.7µM*	?	?	27.0%	22.4µM*	?

Screening results (PubChem)
